Laboratory results taken from PubChem BioAssay (Tox21).
Values joined by “and” are separate entries in the source; they are usually repeats but may differ in a detail not shown here. Equal values may be shown once. Records with an inconclusive call do not appear. A call without a number means that no potency is given here. The source holds several records for some structures; these can differ, active in one and inactive in another. Active and inactive are the calls of the source. Unless noted, calls follow the shape of the dose curve; as a rule, active = well fitted curve in the direction sought with a large enough effect in the repeat runs; inconclusive = weak or mixed curves; inactive = flat fitted curve, though single readings scatter.

Experiments:
[1] = qHTS assay to test for compound auto fluorescence at 535 nm (green) in HEK293 cells (AID 720680)
[2] = qHTS assay to test for compound auto fluorescence at 535 nm (green) in HEK293 cell free culture (AID 720682)
Method in brief: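 Using fluorescein as calibrant, autofluorescence was quantified at 485/535 nm in cell-free DMEM containing 10% FBS after pintool addition of compound or vehicle.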

[3] = qHTS assay to test for compound auto fluorescence at 590 nm (red) in HEK293 cell free culture (AID 720683)
Method in brief: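 Red-channel autofluorescence of compounds in culture medium (DMEM, 10% FBS), no cells, measured at 540/590 nm. Rose Bengal sodium is the reference fluorophore for equivalence.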

[4] = qHTS assay to test for compound auto fluorescence at 590 nm (red) in HepG2 cell free culture (AID 720684)
Method in brief: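 Cell-free; medium MEM + 10% FBS; compound or DMSO added by pintool; read Ex 540/Em 590 nm; Rose Bengal sodium as red reference fluorophore.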

[5] = qHTS assay to test for compound auto fluorescence at 460 nm (blue) in HepG2 cell free culture (AID 720685)
Method in brief: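 Cell-free plates of MEM plus 10% FBS received 23 nL compound or DMSO vehicle; blue-channel (405/460 nm) intensity scored against triamterene as reference fluorophore.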

[6] = qHTS assay to test for compound auto fluorescence at 535 nm (green) in HepG2 cell free culture (AID 720686)
[7] = qHTS assay to test for compound auto fluorescence at 460 nm (blue) in HepG2 cells (AID 720687)
Method in brief: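 Blue-channel autofluorescence (Ex/Em 405/460 nm, triamterene-equivalent) was measured after 1 hr compound exposure at 37 C, 5% CO2. Cells were HepG2, plated overnight at 37 C in MEM plus 10% FBS.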

[8] = molecular target: Glucocorticoid receptor (Homo sapiens) (UniProt P04150); assay: qHTS assay to identify small molecule agonists of the glucocorticoid receptor (GR) signaling pathway (AID 720691; active = well fitted activation curve with a large enough effect in the signal ratio in the repeat runs, not every such curve was filed as active; the % refers to the signal ratio; also: potency is read from the fitted curve at half-maximal effect)
Method in brief: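 Steps: seed GR-bla HeLa cells, incubate 4 h at 37 C/5% CO2; pin-transfer DMSO-dissolved compounds; incubate 18 h at 37 C; add LiveBLAzer B/G FRET substrate; after 2 h at room temperature, measure fluorescence.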

[9] = molecular target: Glucocorticoid receptor (Homo sapiens) (UniProt P04150); assay: qHTS assay to identify small molecule antagonists of the glucocorticoid receptor (GR) signaling pathway (AID 720692; active = well fitted inhibition curve with a large enough effect in the signal ratio in the repeat runs, not every such curve was filed as active; the % refers to the signal ratio; also: potency is read from the fitted curve at half-maximal effect)
Method in brief: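 Antagonism was scored as loss of dexamethasone-driven (5 nM final) reporter signal in HeLa cells bearing a glucocorticoid response element–beta-lactamase construct, after 18 h compound exposure at 37 C and 2 h FRET substrate loading.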

Sequence of Glucocorticoid receptor (Homo sapiens) (P04150 whole entry, looked up): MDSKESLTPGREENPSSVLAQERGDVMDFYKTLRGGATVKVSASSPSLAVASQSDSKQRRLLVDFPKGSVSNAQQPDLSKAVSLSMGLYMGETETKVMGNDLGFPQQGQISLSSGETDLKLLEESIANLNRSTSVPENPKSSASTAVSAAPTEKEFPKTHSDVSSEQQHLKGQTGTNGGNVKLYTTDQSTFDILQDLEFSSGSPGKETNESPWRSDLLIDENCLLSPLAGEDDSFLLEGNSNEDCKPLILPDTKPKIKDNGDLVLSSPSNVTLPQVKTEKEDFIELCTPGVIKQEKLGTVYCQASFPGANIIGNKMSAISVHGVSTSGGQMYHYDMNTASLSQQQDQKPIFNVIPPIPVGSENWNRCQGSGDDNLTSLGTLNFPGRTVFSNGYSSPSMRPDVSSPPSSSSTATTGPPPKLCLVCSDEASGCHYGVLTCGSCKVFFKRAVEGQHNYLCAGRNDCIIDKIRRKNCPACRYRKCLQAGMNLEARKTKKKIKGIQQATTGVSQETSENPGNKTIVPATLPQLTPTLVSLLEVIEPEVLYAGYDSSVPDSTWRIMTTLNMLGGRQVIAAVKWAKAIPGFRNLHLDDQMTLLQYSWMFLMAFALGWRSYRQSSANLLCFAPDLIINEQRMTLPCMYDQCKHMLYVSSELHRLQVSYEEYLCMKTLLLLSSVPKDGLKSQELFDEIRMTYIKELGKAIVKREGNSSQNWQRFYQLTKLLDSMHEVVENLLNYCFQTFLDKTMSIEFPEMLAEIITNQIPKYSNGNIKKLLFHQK

Compound | Potency [1] | Potency [2] | outcome [3] | outcome [4] | Potency [5] | Potency [6] | Potency [7] | Potency [8] | Potency [9] | fluorescence, % of fluorescein [1] | activity change [2] | fluorescence, % of fluorescent control [3] | fluorescence, % of Rose Bengal [4] | fluorescence, % of fluorescent control [5] | fluorescence, % of fluorescein control [6] | fluorescence, % of fluorescent control [7]
O=Cc1ccc(Cl)cc1 | inactive | inactive | inactive | inactive | inactive | inactive | inactive | – | – | – | – | – | – | – | – | –
CCCCCCCCCCCC[N+](C)(C)C | inactive | inactive | inactive | inactive | inactive | inactive | inactive | inactive | 21.8 µM (active) and 21.9 µM (active) | – | – | – | – | – | – | –
CCCCOCCOC(=O)c1ccccc1C(=O)OCCOCCCC | inactive | inactive | inactive | inactive | inactive | inactive | inactive | – | – | – | – | – | – | – | – | –
CCCOC(=O)c1cc(O)c(O)c(O)c1 | inactive | inactive | inactive | inactive | inactive | inactive | inactive | inactive | inactive | – | – | – | – | – | – | –
CCCCC(CC)COC(=O)CC(C(=O)OCC(CC)CCCC)S(=O)(=O)O (stereo not given) | inactive | inactive | inactive | inactive | inactive | inactive | inactive | inactive | – | – | – | – | – | – | – | –
CCCCCC(=O)O[C@]1(C(C)=O)CC[C@H]2[C@@H]3CCC4=CC(=O)CC[C@]4(C)[C@H]3CC[C@@]21C | inactive | inactive | inactive | inactive | inactive | inactive | inactive | inactive | 268 nM (active) and 194 nM (active) | – | – | – | – | – | – | –
CC(=O)N[C@@H](CS)C(=O)O | inactive | inactive | inactive | inactive | inactive | inactive | inactive | inactive | inactive | – | – | – | – | – | – | –
Cc1cc(OCCOCC[N+](C)(C)Cc2ccccc2)ccc1C(C)(C)CC(C)(C)C | inactive | inactive | inactive | inactive | inactive | inactive | inactive | – | – | – | – | – | – | – | – | –
NC(N)=NC(=O)Cc1c(Cl)cccc1Cl | inactive | inactive | inactive | inactive | inactive | inactive | inactive | inactive | – | – | – | – | – | – | – | –
O=C(O)CCc1ccccc1 | inactive | inactive | inactive | inactive | inactive | inactive | inactive | inactive | inactive | – | – | – | – | – | – | –
Clc1ccc2c(c1)C(N1CCNCC1)=Nc1ccccc1O2 | inactive | inactive | inactive | inactive | inactive | inactive | inactive | inactive | 19 µM (active) and inactive | – | – | – | – | – | – | –
Cc1cc(C2(c3cc(C)c(O)cc3C)OS(=O)(=O)c3ccccc32)c(C)cc1O | inactive | inactive | inactive | inactive | inactive | inactive | inactive | inactive | – | – | – | – | – | – | – | –
CC(N)=O | inactive | inactive | inactive | inactive | inactive | inactive | inactive | inactive | inactive | – | – | – | – | – | – | –
NNCCc1ccccc1 | inactive | inactive | inactive | inactive | inactive | inactive | inactive | inactive | inactive | – | – | – | – | – | – | –
Cc1ccc(-c2cc(C(F)(F)F)nn2-c2ccc(S(N)(=O)=O)cc2)cc1 | inactive | inactive | inactive | inactive | inactive | inactive | inactive | – | – | – | – | – | – | – | – | –
CC(=O)O[C@]1(C(C)=O)CC[C@H]2[C@@H]3C[C@H](C)C4=CC(=O)CC[C@]4(C)[C@H]3CC[C@@]21C | inactive | inactive | inactive | inactive | inactive | inactive | inactive | 37.9 nM (active) and 21.9 nM (active) | – | – | – | – | – | – | – | –
CCCCCCCCCCCCCC[P+](CCCC)(CCCC)CCCC | inactive | inactive | inactive | inactive | inactive | inactive | inactive | – | – | – | – | – | – | – | – | –
C/C=C/c1ccc(OCC)c(O)c1 | inactive | inactive | inactive | inactive | inactive | inactive | inactive | inactive | inactive | – | – | – | – | – | – | –
Nc1ccc(O)cc1 | inactive | inactive | inactive | inactive | inactive | inactive | inactive | – | 49 µM (active) | – | – | – | – | – | – | –
C1COC(NC(C2CC2)C2CC2)=N1 | inactive | inactive | inactive | inactive | inactive | inactive | inactive | – | – | – | – | – | – | – | – | –
O=C(Nc1ccccc1SSc1ccccc1NC(=O)c1ccccc1)c1ccccc1 | inactive | inactive | inactive | inactive | inactive | inactive | inactive | – | – | – | – | – | – | – | – | –
OCCOCCN1CCN(C(c2ccccc2)c2ccc(Cl)cc2)CC1 (stereo not given) | inactive | inactive | inactive | inactive | inactive | inactive | inactive | – | – | – | – | – | – | – | – | –
O=C(O)CP(=O)(O)O | inactive | inactive | inactive | inactive | inactive | inactive | inactive | inactive | inactive | – | – | – | – | – | – | –
Cc1scc2c1N(C(=O)CN1CCN(C)CC1)c1ccccc1NC2=O | inactive | inactive | inactive | inactive | inactive | inactive | inactive | – | – | – | – | – | – | – | – | –
Nc1cc(S(=O)(=O)O)cc2cc(S(=O)(=O)O)cc(O)c12 | inactive | inactive | inactive | inactive | inactive | inactive | inactive | inactive | inactive | – | – | – | – | – | – | –
O=C(Oc1ccccc1)c1ccccc1O | inactive | inactive | inactive | inactive | inactive | inactive | inactive | inactive | inactive | – | – | – | – | – | – | –
CCCCCCCCCCCCCCCCCl | – | – | – | – | – | – | – | inactive | inactive | -0.0655% [at 18.6 µM] (inactive) | -0.0974% [at 18.6 µM, stronger effect = higher value] (inactive) | -0.466% [at 18.6 µM] (inactive) | -0.0105% [at 18.6 µM] (inactive) | -0.0526% [at 18.6 µM] (inactive) | -0.0406% [at 18.6 µM] (inactive) | -0.0903% [at 18.6 µM] (inactive)
